Source: PubChem (several laboratories)
Compounds with a hit are over-represented: about 1.9% of the library has one in this group of screens.
sdo1 growth: restores growth of sdo1-depleted yeast | S. cerevisiae sdo1-depleted JHY4D growth rescue, OD600 30 h; active compounds read high; pdr5 snq2 efflux-pump mutant strain | z-score at 10 µM | actives 0.21% (n = 140,000);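 active = z-score above 3 at both the 24 hr and the 30 hr optical density reads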;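 also: z-score against mean and SD of all compound wells on the same plate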
GALR2 agonist: agonists of human galanin receptor 2 (GALR2) | O43603 | actives 0.48% (n = 140,000) | activation, % (test concentration not listed) | GALR2-expressing cells, agonist activation read-out; in the data active = activation above about 5%, passing the limit was not always enough;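 also: 0% = vehicle buffer wells and 100% = reference agonist at full effect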
S1P2 antag: blocks the human S1P2 receptor; cell-based S1P2 antagonist assay, inhibition at 5 uM; O95136; inhibition, % at 5 µM; actives 0.21% (n = 97,000); AID 736; in the data active = inhibition above about 45%;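 also: CRE beta-lactamase reporter cells expressing human S1P2 stimulated with S1P; 0% = agonist at EC80 alone and 100% = agonist plus reference antagonist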
Target sequence (O95136 whole entry, looked up): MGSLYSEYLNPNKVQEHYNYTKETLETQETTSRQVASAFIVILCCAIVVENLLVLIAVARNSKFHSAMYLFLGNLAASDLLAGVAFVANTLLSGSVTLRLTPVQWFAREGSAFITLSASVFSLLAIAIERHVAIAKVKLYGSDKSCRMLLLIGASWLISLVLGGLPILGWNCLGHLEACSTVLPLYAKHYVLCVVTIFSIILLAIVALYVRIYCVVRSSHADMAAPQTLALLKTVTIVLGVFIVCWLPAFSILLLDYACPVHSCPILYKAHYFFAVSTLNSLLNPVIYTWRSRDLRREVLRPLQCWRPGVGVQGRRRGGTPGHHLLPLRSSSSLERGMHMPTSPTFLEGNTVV
FAK blocker: inhibitors of human focal adhesion kinase; Q05397; biochemical FAK kinase activity assay; inhibition, %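 (tested at 7 µM)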; actives 0.84% (n = 97,000); in the data active = inhibition above about 19%;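 also: 0% = DMSO and 100% = reference compound high control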
S1P2 ag: S1P2 (human) receptor agonism; O95136; S1P2-expressing cell line, agonist reporter read-out; activation, % at 4.5 µM; actives 0.46% (n = 97,000); in the data active = activation above about 16%;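 also: 0% = vehicle low control and 100% = maximal reference agonist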
GALR2 antag: blocks the human galanin receptor 2; actives 0.39% (n = 140,000); inhibition, % at 4 µM; O43603; AID 828; GALR2-expressing cells, antagonist mode; in the data active = inhibition above about 27%;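 also: cells stimulated with galanin 1-16 at roughly its EC80; 0% = agonist challenge control and 100% = basal control without agonist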
An asterisk follows results filed as active; . = no result given; [ ] = remark or other dose.

SMILES	sdo1 growth	GALR2 agonist	S1P2 antag	FAK blocker	S1P2 ag	GALR2 antag
CC(C)(C)NC(=O)CSC(=Nc1ccc(F)cc1)NC#N	0.59	-1.8	-3.6	3.2	23.5*	-0.7
CC(C)n1c(SCC(=O)Nc2nc3ccccc3s2)nc2c1c(=O)n(C)c(=O)n2C	-0.99	-1.8	-38.3	2.4	18.8*	-5.8
Cc1nc(Nc2nc(=O)c3ccccc3n2C)nc2c(C)cccc12	.	0.9	9.8	-5.7	-8.0	19.5
O=C(CSc1nnc(-c2ccco2)o1)c1ccc(F)c(F)c1	1.18	-1.3	3.8	-1.8	0.3	10.9
CCOc1ccc(C(=O)Nc2ccc(N3CCCC3)cc2)cc1	-0.61	0.4	1.6	17.5	-5.9	-11.2
COc1ccc(NCc2nnc(SCC(=O)c3ccc(OC)cc3)o2)cc1	-0.22	-2.8	-4.5	0.2	-2.4	-1.3
COc1ccc(-n2nnnc2S(=O)(=O)CC(=O)N2CCCCC2)cc1	-0.95	-1.8	52.6*	-1.3	-9.6	48.2*
Cn1nc(CC(=O)NCc2ccc(C(F)(F)F)cc2)c2ccccc2c1=O	0.86	-3.1	62.1*	1.0	-3.5	16.9
Cc1ccc(-c2noc(CCC(=O)N3CCCc4ccccc43)n2)cc1	-1.08	-2.1	-6.2	-1.2	42.9*	-7.7
COc1ccccc1C(=O)Nc1nc(-c2ccc(S(=O)(=O)N3CCOCC3)cc2)cs1	-1.27	2.0	77.3*	-4.2	-7.5	25.0
CC(C)Cn1c(N)c(C(=O)COC(=O)c2ccncc2)c(=O)n(C)c1=O	0.26	-1.0	-13.1	0.3	-2.9	1.9
Cc1c(C(=O)N/N=C/C(C)C)[nH]c2c([N+](=O)[O-])cccc12	0.14	-1.9	.	.	.	19.0
Cc1ccc(-c2csc3ncnc(Sc4nnc(CN5CCCCCC5=O)o4)c23)cc1	-1.81	6.8	51.6*	11.7	-9.8	27.0*
CCS(=O)(=O)Nc1ccc(-c2nnc(SCC(=O)c3cccc(OC)c3)o2)cc1	0.15	-2.1	-11.2	-2.7	-7.4	-3.1
O=S(=O)(/C=C/c1ccccc1)NC1CCCCCCC1	-1.71	-0.2	.	.	.	8.4
CC1(C)Oc2ccc3ccc(=O)oc3c2-c2cn[nH]c21	-0.58	-1.9	-23.6	24.2*	-7.6	-15.9
COc1ccc(Cc2nc(C(=O)Nc3ccc(Cl)cc3)cs2)cc1	-0.72	-2.3	-20.0	1.1	-3.6	-10.0
CCOc1ccc(OCCSc2nnnn2-c2ccccc2)cc1	-0.76	-1.3	-7.5	-0.5	-7.0	9.2
Cc1cc(C)cc(NC(=O)C2CCCN2/C=C/C(=O)C(F)(F)F)c1 (stereo not given)	0.33	-1.5	.	.	.	-14.9
O=C1C=C(NCc2ccccc2)CCC1	-0.08	0.0	.	.	.	-7.7
O=C1C2C3C=CC(C3)C2C(=O)N1/N=C/c1cn(Cc2ccccc2)c2ccccc12 (stereo not given)	-1.05[7.7 µM]	-1.2	3.8	5.1	-0.9	-0.1
CN(C(=O)CSCC(=O)O)C1CCCCC1	0.72	-1.7	.	.	.	5.8
CC(C)CN(CC(C)C)c1nc(N)c(C#N)c(CC#N)c1C#N	-0.13	6.3*	-28.3	-4.6	-2.6	-3.1
Cc1cc2c(c(=O)n1Cc1ccccn1)C(c1ccc3c(c1)OCO3)C(C#N)=C(N)O2 (stereo not given)	1.53	-1.0	.	.	.	8.7
CCOC(=O)C1=C(C)NC2=C(C(=O)CC(c3cccs3)C2)C1c1cccs1 (stereo not given)	-0.86	0.7	-14.7	21.3*	-1.0	-4.3
SMILES	sdo1 growth	GALR2 agonist	S1P2 antag	FAK blocker	S1P2 ag	GALR2 antag
Cc1ccc(NC2=C(N3CCCCC3)C(=O)c3ccccc3C2=O)cc1	-0.64	-2.3	-15.3	15.0	-1.0	3.0
CCCn1c(NCc2cccc(OC)c2OC)nc2ccccc21	0.42	-0.7	13.8	-1.2	-6.0	-3.1
Cc1ccc(NC(=S)NCCc2ccc(S(N)(=O)=O)cc2)c(C)c1	.	-0.2	12.7	4.1	101.8*	-4.7
CC(CSc1nc2ccccc2s1)Cn1c(N2CCCC2)nc2c1c(=O)[nH]c(=O)n2C (stereo not given)	-1.02	0.0	-21.6	1.0	30.0*	2.9
Cc1ccnc(N/C=C(\C#N)c2nc(-c3cccc(Br)c3)cs2)c1	-2.05	-3.6	-5.5	-1.2	-7.2	4.2
Cc1ccc(-c2nn(-c3ccccc3)cc2/C=N/NC(=O)c2ccc(Br)o2)cc1	0.38	-1.2	100.5*	-2.8	-8.1	-10.0
C(=N\Nc1nc(Nc2ccccc2)nc(N2CCOCC2)n1)/c1c[nH]c2ccccc12	-0.7	-1.9	46.6*	-2.2	-7.6	13.0
CCOC(=O)Nc1ccc2c(c1)N(C(=O)CCN1CCOCC1)c1ccccc1S2=O (stereo not given)	0.11	-1.8	28.5	3.7	-9.6	40.6*
COc1ccc(NC(=O)c2cc(S(=O)(=O)N(Cc3ccccc3)c3ccccc3)ccc2Cl)cn1	-0.03	-0.1	.	.	.	3.0
CCn1c(SCC(=O)N2c3ccccc3Sc3ccc(Cl)cc32)nc2c1c(=O)n(C)c(=O)n2C	.	-2.0	-3.7	0.3	-4.8	2.4
CCC(C)NC(=O)c1ccccc1C(=O)NC(C)CC (stereo not given)	1.18	-1.8	58.1*	1.7	-0.7	-15.8
c1ccc(OCCSc2nnnn2-c2ccccc2)cc1	-1.22	-1.4	14.3	-3.9	61.8*	11.1
CCCOC(=O)C1=C(C)NC2=C(C(=O)CCC2)C1c1cccs1 (stereo not given)	0.35	-1.8	17.4	12.7	-16.7	8.1
O=C(CSc1nc2c([nH]c3ccccc32)c(=O)n1-c1ccccc1)N1CCOCC1	-0.99	-1.6	.	.	.	2.4
CCOC(=O)c1c(C)nc2sc(C(=O)Nc3ccc(OC)cc3)c(N)c2c1-c1ccc(OC)cc1	-0.54	-3.1	-6.8	0.1	-1.6	-0.8
CCOP(=O)(OCC)C(Nc1cccc(C(F)(F)F)c1)c1ccc(Br)cc1 (stereo not given)	-0.98	-1.2	.	.	.	-1.8
Cc1c(O)nc(SCC(=O)Nc2ccc3c4c(cccc24)CC3)n(-c2ccc(F)cc2)c1=O	0.72	-0.2	.	.	.	-2.1
COc1ccc(CC(=O)Nc2ccc(-c3noc(COc4ccccc4C)n3)cc2)cc1	-0.34	7.8*	.	.	.	4.3
COc1cccc(CNC(=O)CN(c2cc(C)cc(C)c2)S(=O)(=O)c2c(C)noc2C)c1	-1.01	-0.9	13.9	-5.5	109.2*	7.5
CCSc1nc(N)c2c3c(sc2n1)CN(C)CC3	0.48	-1.5	.	.	.	2.8
COc1nc(C)nc(NC(=O)NS(=O)(=O)c2ccc(C)cc2)n1	0.77	-1.4	1.8	4.2	25.8*	1.2
COc1ccc(OC)c(NC(=O)CN(c2ccc(C)cc2)S(=O)(=O)c2c(C)noc2C)c1	-0.23	6.9*	-1.4	-1.4	-7.2	-9.6
CCCCCC(=O)Nc1ccc(N2CCN(C(=O)CCC)CC2)cc1	0.69	-0.7	-1.6	-0.3	-3.9	-0.7
CCOc1ccc2[nH]c(=O)c(CN(CC3CCCN3CC)C(=O)NCc3ccccc3)cc2c1 (stereo not given)	1.12	0.1	.	.	.	-8.7
NS(=O)(=O)c1ccc(N2N=C(c3ccccc3)CC2c2ccccc2)cc1 (stereo not given)	-0.79	5.4*	.	.	.	-12.2
Brc1ccc2[nH]c3nc(SCCN4CCOCC4)nnc3c2c1	.	-0.5	-22.8	0.5	16.2*	5.2
CC1CCCCC1NS(=O)(=O)c1ccc(S(=O)(=O)NCc2ccncc2)cc1 (stereo not given)	0.71	-0.3	55.0*	2.1	-3.3	23.4
C=CCn1c(COc2cc(C)ccc2C(C)C)nnc1SCC(=O)c1c(N)n(C)c(=O)n(C)c1=O	-0.92	-1.9	.	.	.	5.5
O=C(Nc1nc(-c2ccccc2)cs1)c1cccs1	-1.82	-2.8	9.8	1.6	-8.5	9.7
C=CCn1c(NS(=O)(=O)c2ccccc2)c(S(=O)(=O)c2ccc(C)cc2)c2nc3ccccc3nc21	0.77	2.6	.	.	.	-6.9
